Test results: PubChem BioAssay (NCI)
Compounds without any hit were thinned out: in the full panel of roughly 79,000, 15% have a hit. Unmarked numbers belong to inactive results. Calls of active or inactive are those of the source. No stated cut-off is given here; in the data, active means growth inhibition above about 70%; inactive means the rest.

Assay: NCI Yeast Anticancer Drug Screen. Data for the bub3 strain (AID 167)
Conditions: S. cerevisiae bub3 mutant strain, at 50.0 µM, active compounds read high
Summary of the method: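 Inhibition values come from growth of compound-treated mutant yeast normalised to vehicle-treated controls.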

Going from `CCCCCCCCCCCCCCCCS(=O)(=O)N/N=C(/C)N(C)c1ccc(OC)cc1` to `Cc1onc(-c2c(F)cccc2Cl)c1C(=O)OCc1c(F)cccc1Cl`, the growth inhibition rises from -15.4% to 25.1%.

For `CC(C)CC(CC(C)C)=NNC(N)=O`, the growth inhibition was 7%.

Assay: NCI Yeast Anticancer Drug Screen. Data for the mlh1 rad18 strain (AID 175)
Conditions: S. cerevisiae mlh1 rad18 strain growth inhibition; at 50.0 µM; active compounds read high
Summary of the method: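 Genetically defined yeast (DNA repair-deficient) exposed to compounds; growth inhibition determined relative to vehicle.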

Compared with `CC(C)=CCNc1nc(Cl)nc2nc[nH]c12`, `Nc1nc(N)c2c(n1)CCC(CNc1ccc(C(=O)NC(CCC(=O)O)C(=O)O)cc1)C2` (stereo not drawn) is higher in growth inhibition: -67.7% for the first, 29.7% for the second.

First: BrC1CC2CCCCC2CC1Br (stereo not drawn)
Second: CC(C)C1CCC(=O)CC1
The growth inhibition of the first is higher: 9.65% for the first, -4.9% for the second.

Going from `CC(C)OC(=O)C1CCC(=O)N1` (stereo not drawn) to `CC(CC(=N)N)NC(=O)C1CCC(N)=N1` (stereo not drawn), the growth inhibition rises from -20.4% to -9.75%.

First: COc1cc(O)c2c(c1)C(=O)c1cc(C)cc(O)c1C2=O
Second: COc1ccc(/C=C2/C(=O)N(c3ccccc3)N=C2C)cc1
The growth inhibition of the first is lower: -10.8% for the first, 22.1% for the second.

Going from `CC(=O)Oc1cc2oc([O-])c[n+]2c2ccccc12` to `CN1C(c2ccccc2)=C(C#N)C(=O)CC(c2ccc(Cl)cc2)N1C` (stereo not drawn), the growth inhibition rises from 0.95% to 2.65%.

Compared with `CCc1ccc2[nH]nc(CCC(=O)O)c(=O)c2c1`, `O=C(CCCc1ccc([N+](=O)[O-])cc1)c1ccccc1` is higher in growth inhibition: -7.05% for the first, -4.65% for the second.

Compared with `O=[N+]([O-])c1cc(O)ccc1O`, `CC(=O)N(C)c1ccc(N)cc1` is higher in growth inhibition: 12% for the first, 36.5% for the second.

First: CCCCC(CC)COCCC(=O)O (stereo not drawn)
Second: CCCCOC(=O)C1(C(=O)OCCCC)CC1
The growth inhibition of the first is lower: -18.8% for the first, 3.55% for the second.

Compared with `CCOC(=O)c1ccc(C#N)cc1`, `CCCCCCCCC(=O)OCC(=O)c1ccc(-c2ccccc2)cc1` is lower in growth inhibition: 5.45% for the first, 3.65% for the second.

Compared with `Cc1ccc(NC(=O)C2CCN(C)CC2)cc1`, `CN(C)S(=O)(=O)N1CCCc2ccccc21` is higher in growth inhibition: 7.85% for the first, 11% for the second.

Going from `CCC(O)(C#CCl)CC` to `CCC(O)(c1ccc(OC)cc1)C(O)(CC)c1ccc(OC)cc1` (stereo not drawn), the growth inhibition falls from 11.1% to 4.9%.

Compared with `COc1ccc2c(c1)CC1(CC2)CCN(CCCN(C)C)CC1`, `CCCCCCCCCCCCCCCCS(=O)(=O)N/N=C(/C)N(C)c1ccc(OC)cc1` is higher in growth inhibition: -42.3% for the first, -7.15% for the second.

Compared with `Cc1cc(C)c(/C=N/NC(=O)NN)c(C)c1`, `CC(C)CC(CC(C)C)=NNC(N)=O` is higher in growth inhibition: -4.6% for the first, 24.4% for the second.

Going from `COc1cc(-c2ccc(N=Nc3ccc(N)nc3N)c(OC)c2)ccc1N=Nc1ccc(N)nc1N` to `COc1ccc2c(c1)C(=O)[C@@](Nc1ccc(C=O)cc1)(OC)[C@@](OC)(c1ccc([N+](=O)[O-])cc1)O2`, the growth inhibition rises from 11.7% to 12.4%.

Compared with `CCCCCCC(O)CCCCCCCCCCCO` (stereo not drawn), `C=CCCCCCCCCC(=O)NCC1CC1` is lower in growth inhibition: 15.5% for the first, -4.75% for the second.

First: C=C(C)CCC[C@@H](C)C1CCC2(C)[C@@H]3CCC4C(C)(C)[C@@H](O)CC[C@@]45C[C@@]35CC[C@]12C (stereo partly drawn)
Second: C/C(=N/NC(N)=O)C1CCC(C)CC1 (stereo not drawn)
The growth inhibition of the first is lower: 23.1% for the first, 31% for the second.

First: OC(c1cc(-c2ccccc2)nc2c1ccc1ccccc12)C1CCCCN1 (stereo not drawn)
Second: ClC(c1ccccc1)c1cccc2ccccc12 (stereo not drawn)
The growth inhibition of the first is lower: 26.4% for the first, 41.6% for the second.

First: N#CCc1ccc(-c2ccccc2)cc1
Second: CC(C)NCc1ccccc1Sc1ccccc1CNC(C)C
The growth inhibition of the first is lower: 6.25% for the first, 16.2% for the second.

First: Nc1ncnc2c1ncn2C1C=CC(COS(N)(=O)=O)C1 (stereo not drawn)
Second: Cc1onc(-c2c(F)cccc2Cl)c1C(=O)OCc1c(F)cccc1Cl
The growth inhibition of the first is higher: 29.4% for the first, 24.5% for the second.

In the case of `O=c1c(Cl)cc(Cl)cn1S(=O)(=O)c1ccc([N+](=O)[O-])cc1`, the growth inhibition was 98.9% (active).
In the case of `CCCCC(=O)N1SC(NC(=O)OC)=Nc2ccccc21`, the growth inhibition was 76.2% (active).
